Counter-ions that a name gives are not always drawn.
These molecules were tested on Ruminococcus gnavus DSM 108212 (assay: growth (OD595) fold change vs plate DMSO controls (fold change (ratio)); higher = more growth). Conditions: incubation time: 27 h, anaerobic, 37 °C.
Summary of the method: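 Growth is the fold change relative to the median of plate DMSO controls. Readings came from anaerobic mGAM cultures in 96-well plates grown for 27 h at 37 °C and read at 595 nm. They were blank-subtracted, corrected for compound background with 20 µM compound solutions in water, and converted to OD with a calibration factor of 5. Values are means of 2 biological replicates, and fold changes above 1.5 were set to NA.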
Work on `CN(C(=O)CN(CCO)CC(=O)N(C)C(C)(C)Cc1ccccc1)C(C)(C)Cc1ccccc1` [Oxethazaine] (20 µM) yielded a growth of 0.384.
`CCCCC(CC)CN1C(=O)[C@@H]2[C@H](C1=O)[C@@H]1C=C[C@H]2C1` (mixture of isomers) (20 µM) was tested, and the growth was 1.02.
`CC(=O)OCC1=C(C(=O)O)N2C(=O)[C@@H](NC(=O)Cc3cccs3)[C@H]2SC1` [Cephalothin sodium salt] (20 µM) showed a growth of 0.125.
`Cc1cc(CC(=O)O)n(C)c1C(=O)c1ccc(Cl)cc1` [Zomepirac sodium salt] (20 µM) showed a growth of 1.13.
With `CC(CNC1CCCCC1)OC(=O)c1ccccc1` (stereo unspecified) [Hexylcaine hydrochloride] (20 µM) the growth was 1.02.
For `CC(C)n1c(/C=C/C(O)CC(O)CC(=O)O)c(-c2ccc(F)cc2)c2ccccc21` (stereo unspecified) [Fluvastatin sodium salt] (20 µM), the growth was 0.918.
`CCCc1cc(=O)[nH]c(=S)[nH]1` [Propylthiouracil] (20 µM) gave a growth of 1.05.
With `CC(=O)Nc1ccc(OCC(O)CNC(C)C)cc1` (stereo unspecified) [Practolol] (20 µM) the growth was 1.17.
In the case of `C[C@@H]1O[C@@H](O[C@H]2[C@H](Oc3cc(O)c(C(=O)CCc4ccc(O)cc4)c(O)c3)O[C@H](CO)[C@@H](O)[C@@H]2O)[C@H](O)[C@H](O)[C@H]1O` [Naringin Dihydrochalcone] (50 µM), the growth is reported as 1.2.
`Nc1cc(-c2ccncc2)c[nH]c1=O` [Amrinone] (20 µM) was tested, and the growth was 1.19.
`CC#CCn1c(N2CCC[C@@H](N)C2)nc2c1c(=O)n(Cc1nc(C)c3ccccc3n1)c(=O)n2C` [Linagliptin] (20 µM) was tested, and the growth was 0.856.
